Molecules are shown by their SMILES. A number with no mark means an inactive call. Results filed as inconclusive are left out. The source made the active and inactive calls. Unless noted, calls follow the shape of the dose curve; as a rule, active = well fitted curve in the direction sought with a large enough effect; inconclusive = small, poorly fitted or top-dose-only effect, or another doubt; inactive = no such curve, though single readings can be large; an effect the other way counts as inactive or inconclusive. Bounds are passed on as bounds.

The text below walks through data of PubChem BioAssay (NCATS).

Assay [1] concerns the target Lysosomal acid glucosylceramidase (Homo sapiens) (UniProt P04062). Kind of assay: Glucocerebrosidase-p2 (AID 348; in the data active = potency below about 10 µM; also: potency is read from the fitted curve at half-maximal effect). Particulars: purified GBA, blue fluorogenic substrate, 40 min. A digest of the protocol: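 Compounds titrated from 0.6 nM upwards against 0.2 nM enzyme in pH 5.9 citric acid/KH2PO4, taurocholate, tween-20; blue fluorogenic substrate 80 uM, 40 min room temperature, stopped and read Ex 365/Em 440 for AC50.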

Assay [2] is described as follows: AP1 Signaling Pathway (AID 357; active = well fitted curve in either direction with a large enough effect, not every such curve was filed as active;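 also: ME-180 reporter cells stimulated with EGF at its EC50 level; % is scaled to controls: 0 for no effect and ±100 for the full control effect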). Conditions: ME-180 AP-1-bla reporter, EGF-induced, beta-lactamase ratio, 5 h; at 7.69 µM (top of the series) unless noted. A digest of the protocol:
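In this screen, ME-180 cells in Opti-MEM with 0.5% dialyzed FBS received EC50 EGF and compound titrations for 5 h. AP-1 reporter beta-lactamase was detected via CCF4 ratio, giving AC50 for positive and negative modulators.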

Assay [3] addresses Cytochrome P450 1A2 (Homo sapiens) (UniProt P05177). Kind of assay: p450-cyp1a2 (AID 410; calls by dose curve; also: potency is read from the fitted curve at half-maximal effect). Conditions: recombinant CYP1A2, luciferin-ME demethylation, luminescence; series mostly up to 57 µM. The method, boiled down:
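20nM CYP1A2 with 100uM Luciferin-ME (at Km) in 100mM KPO4; compound preincubated 10 min, NADPH regeneration added, 60 min at room temperature. Luciferin quantified by luminescence after detection reagent; normalized to 57 uM furafylline.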

Assay [4] in a line: Stat Signaling Pathway (AID 446; active = well fitted curve in either direction with a large enough effect, not every such curve was filed as active;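 also: ME-180 cervical cancer cells given 40 pM IL-6 alongside compound; SIE-controlled beta-lactamase reporter measured as 460/530 nm FRET emission ratio; % is scaled to controls: 0 for no effect and ±100 for the full control effect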). Particulars: ME-180 SIE beta-lactamase reporter, IL-6 stimulated, 5 h; at 7.69 µM (top of the series) unless noted. A digest of the protocol:
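IL-6/STAT signaling read in ME-180 cells via an SIE beta-lactamase reporter. Stimulus was 40 pM IL-6 (its AC50) for 5 hrs, so both activation and inhibition register.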

Assay [5] deals with Glucocorticoid receptor (Homo sapiens) (UniProt P04150). Kind of assay: GR-GFP Redistribution (AID 450;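 active = compounds whose dose series gives a full or clear partial fitted curve of increased nuclear translocation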; also: potency is read from the fitted curve at half-maximal effect). Particulars: U2OS GR-GFP nuclear translocation, laser cytometry, 2 h.
Sequence of Glucocorticoid receptor (Homo sapiens) (P04150 whole entry, looked up, the tested form may be a part): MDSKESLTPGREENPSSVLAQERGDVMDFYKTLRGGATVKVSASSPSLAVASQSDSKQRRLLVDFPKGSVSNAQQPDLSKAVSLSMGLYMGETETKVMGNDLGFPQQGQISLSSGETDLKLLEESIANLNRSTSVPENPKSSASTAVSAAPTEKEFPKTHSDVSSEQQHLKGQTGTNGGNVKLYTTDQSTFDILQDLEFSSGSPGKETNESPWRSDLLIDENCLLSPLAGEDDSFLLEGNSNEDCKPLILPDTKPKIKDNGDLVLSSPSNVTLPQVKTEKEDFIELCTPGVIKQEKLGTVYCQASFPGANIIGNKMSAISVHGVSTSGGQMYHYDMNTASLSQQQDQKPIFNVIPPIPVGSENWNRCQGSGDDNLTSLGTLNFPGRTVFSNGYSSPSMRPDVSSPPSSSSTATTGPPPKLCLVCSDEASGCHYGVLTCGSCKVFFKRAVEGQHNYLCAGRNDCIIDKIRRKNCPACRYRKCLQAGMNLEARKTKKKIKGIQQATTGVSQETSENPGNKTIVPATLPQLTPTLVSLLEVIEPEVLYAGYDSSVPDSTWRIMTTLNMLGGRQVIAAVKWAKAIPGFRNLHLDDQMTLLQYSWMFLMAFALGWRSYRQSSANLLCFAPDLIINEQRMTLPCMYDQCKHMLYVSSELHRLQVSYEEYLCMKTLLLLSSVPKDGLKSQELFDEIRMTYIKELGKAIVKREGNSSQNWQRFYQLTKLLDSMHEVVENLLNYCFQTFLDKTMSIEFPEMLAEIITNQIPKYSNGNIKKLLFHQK
The target is the same in assay [6]. Put plainly: GR-EFC Redistribution (AID 451; calls by dose curve; also: potency is read from the fitted curve at half-maximal effect). Particulars: CHO-K1 GR-EFC translocation, beta-gal luminescence, 2 h. A digest of the protocol: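 Translocation of GR-ED fusion to nuclear EA restores b-gal, read by luminescence after 1 h room-temperature detection. Engineered CHO-K1 biosensor cells, 1,000/well, exposed 2 h at 37 C to titrations up to 46 uM final.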

The target of assay [7] is Mitogen-activated protein kinase 10 (Mus musculus) (UniProt Q61831). Kind of assay: JNK3 AlphaScreen Assay (AID 530; active = well fitted curve in either direction with a large enough effect, not every such curve was filed as active;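 also: kinase came from lysate of stimulated human HepG2 cells; signal reports phosphorylation of biotinylated GST-cJun 1-79 at Ser73 with 10 µM ATP; % is scaled to controls: 0 for no effect and ±100 for the full control effect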). Conditions: JNK3 lysate, c-Jun phosphorylation; series mostly up to 57.1 µM. The method, boiled down:
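Compound titrations were preincubated 15 minutes at room temperature with substrate, antibody and pre-activated JNK3-containing HepG2 lysate. Reactions were started with 10 uM ATP and stopped with EDTA-containing bead buffer for AlphaScreen detection.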
(In general: Alpha assays give light when donor and acceptor beads are brought close together.)

For assay [8], the target named is 3',5'-cyclic-AMP phosphodiesterase 4B (Homo sapiens) (UniProt Q07343). Put plainly: qHTS Assay for Inhibitors of PDE-IV (AID 607; active = well fitted activation curve with a large enough effect in the main read-out, with a control signal flat, not every such curve was filed as active; also: % of control where 0% means no effect). Particulars: HEK293 ACTOne CNG channel cells, membrane potential fluorescence; series mostly up to 22.9 µM. The method, boiled down: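 Live HEK293 cells with a modified cyclic nucleotide-gated (CNG) channel report intracellular cAMP via membrane-potential dye fluorescence (ex 535/em 590 nm). Endogenous PDE-IV was targeted. Compounds were tested at up to 22.9 uM final; RO 20-1724 100 uM served as control.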
Sequence of 3',5'-cyclic-AMP phosphodiesterase 4B (Homo sapiens) (Q07343 whole entry, looked up): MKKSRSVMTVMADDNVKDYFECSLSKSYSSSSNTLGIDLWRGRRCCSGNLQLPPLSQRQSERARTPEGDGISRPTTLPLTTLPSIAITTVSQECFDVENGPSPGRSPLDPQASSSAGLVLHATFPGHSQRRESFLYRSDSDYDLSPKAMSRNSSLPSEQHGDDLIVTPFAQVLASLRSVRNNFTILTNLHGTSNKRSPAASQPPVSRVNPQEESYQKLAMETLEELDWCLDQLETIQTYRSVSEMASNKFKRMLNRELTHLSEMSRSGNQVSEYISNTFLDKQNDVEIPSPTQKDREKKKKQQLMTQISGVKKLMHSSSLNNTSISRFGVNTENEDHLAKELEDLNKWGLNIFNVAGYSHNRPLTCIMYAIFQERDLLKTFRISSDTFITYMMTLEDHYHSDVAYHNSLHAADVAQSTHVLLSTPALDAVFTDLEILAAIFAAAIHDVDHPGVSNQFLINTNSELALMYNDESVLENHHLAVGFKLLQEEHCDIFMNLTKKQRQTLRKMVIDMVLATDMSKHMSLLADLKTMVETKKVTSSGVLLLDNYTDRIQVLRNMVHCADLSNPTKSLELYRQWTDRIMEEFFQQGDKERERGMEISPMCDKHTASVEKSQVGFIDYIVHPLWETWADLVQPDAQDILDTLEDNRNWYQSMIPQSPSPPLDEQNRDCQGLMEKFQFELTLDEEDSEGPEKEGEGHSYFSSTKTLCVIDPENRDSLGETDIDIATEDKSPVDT

The target of assay [9] is Cytochrome P450 2C9 (Homo sapiens) (UniProt P11712). Put plainly: qHTS Assay for Inhibitors and Substrates of Cytochrome P450 2C9 (AID 883). Also: potency is read from the fitted curve at half-maximal effect; nearly all actives have a fitted effect of over 60% in size. Conditions: recombinant CYP2C9, luciferin-H luminescence, 60 min; series mostly up to 57.1 µM. A digest of the protocol: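 Turnover of Luciferin-H (100uM, KM) by 10nM human CYP2C9 was measured over 60 min at 37C with NADPH regeneration; inhibitors and some substrates reduce luminescence. Data normalized to sulphaphenazole 57uM.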
(In general: In qHTS, concentration-response curves come from the screen itself.)

Assay [10] deals with Dual specificity protein kinase CLK4 (Homo sapiens) (UniProt Q9HAZ1). Put plainly: qHTS Assay for Inhibitors of CDC-like Kinase 4 (Kinase-Glo Assay) (AID 1770). Also: nearly all actives have a fitted effect of over 65% in size. Also: potency is read from the fitted curve at half-maximal effect. Particulars: recombinant Clk4, Kinase-Glo ATP depletion luminescence; series mostly up to 66.7 µM. The method, boiled down:
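25 nM Clk4 with 100 uM RS repeat peptide and 1 uM ATP (final) in Tris pH7.5, 10 mM MgCl2, 4.5 h at room temperature. Remaining ATP measured by Kinase-Glo luciferase luminescence.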

For assay [11] the target is unchanged. Put plainly: qHTS Assay for Inhibitors of CDC-like Kinase 4 (ADP-Glo Assay) (AID 1771). Also: nearly all actives have a fitted effect of over 70% in size. Also: potency is read from the fitted curve at half-maximal effect. Conditions: recombinant CLK4, ADP-Glo luminescence; series mostly up to 80 µM. The method, boiled down:
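25 nM Clk4 with 100 uM RS repeat peptide and 1 uM ATP (final) in buffer with 2 mM MgCl2, 0.5 mM EGTA, 2.5 mM DTT, 0.01% Triton X-100; 1 h at room temperature; ADP-Glo luminescence for ADP formed.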

For assay [12] the target is unchanged. Kind of assay: qHTS Assay for Inhibitors of CDC-like Kinase 4 (ADP-FP Assay) (AID 1795). Also: nearly all actives have a fitted effect of over 60% in size. Also: potency is read from the fitted curve at half-maximal effect. Conditions: Transcreener ADP fluorescence polarization; series mostly up to 50 µM. A digest of the protocol:
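Recombinant Clk4 (6.25 nM) phosphorylated 100 uM RS repeat peptide with 1 uM ATP in 25 mM Tris pH 7.5, 10 mM MgCl2, 0.5 mM EGTA, 2.5 mM DTT, 0.01% Triton X-100 for 1 h. ADP was detected by Transcreener ADP2 competitive fluorescence polarization after 30 min at room temperature.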

In assay [13] the target is Ubiquitin carboxyl-terminal hydrolase 1 (Homo sapiens) (UniProt O94782). Kind of assay: Inhibitors of USP1/UAF1: Pilot qHTS (AID 504865).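 Also: rhodamine fluorescence freed from ubiquitin-rhodamine substrate followed over time; top concentration of the series differs between compounds; % is scaled to controls: 0 for no effect and ±100 for the full control effect; nearly all actives have a fitted effect of over 35% in size.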 Conditions: purified USP1/UAF1, Ub-rhodamine cleavage fluorescence; series mostly up to 54.9 µM. A digest of the protocol: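 USP1/UAF1 complex at 1 nM preincubated 15 min at room temperature with compound, then Ub-Rho substrate added at 150 nM final. Fluorescence (480/540 nm) read kinetically in 50 mM HEPES pH 7.8, 0.5 mM EDTA, 1 mM TCEP, 0.1 mg/ml BSA, 0.01% Tween-20.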
Sequence of Ubiquitin carboxyl-terminal hydrolase 1 (Homo sapiens) (O94782 whole entry, looked up): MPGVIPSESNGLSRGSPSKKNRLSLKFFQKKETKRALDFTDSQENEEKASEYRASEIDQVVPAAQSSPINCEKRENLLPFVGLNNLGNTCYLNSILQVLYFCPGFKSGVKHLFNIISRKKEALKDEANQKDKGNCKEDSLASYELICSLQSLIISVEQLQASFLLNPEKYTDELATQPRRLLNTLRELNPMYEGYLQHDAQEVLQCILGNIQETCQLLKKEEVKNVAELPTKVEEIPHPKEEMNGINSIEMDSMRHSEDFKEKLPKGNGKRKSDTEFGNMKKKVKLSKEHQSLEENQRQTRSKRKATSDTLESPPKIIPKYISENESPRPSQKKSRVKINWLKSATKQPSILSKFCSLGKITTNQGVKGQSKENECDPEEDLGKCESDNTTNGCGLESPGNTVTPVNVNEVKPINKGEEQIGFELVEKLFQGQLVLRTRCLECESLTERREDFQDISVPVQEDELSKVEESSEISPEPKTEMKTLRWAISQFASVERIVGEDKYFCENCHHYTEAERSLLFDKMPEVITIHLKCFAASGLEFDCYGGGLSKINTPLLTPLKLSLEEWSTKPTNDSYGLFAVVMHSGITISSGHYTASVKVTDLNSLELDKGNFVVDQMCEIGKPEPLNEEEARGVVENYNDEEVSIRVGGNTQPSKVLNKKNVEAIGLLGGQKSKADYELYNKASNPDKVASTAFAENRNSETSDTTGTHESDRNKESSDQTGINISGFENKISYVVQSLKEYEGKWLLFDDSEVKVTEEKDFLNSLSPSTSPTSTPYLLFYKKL

Assay [14] can be described thus: Primary qHTS for small molecule stabilizers of the endoplasmic reticulum resident proteome: Secreted ER Calcium Modulated Protein (SERCaMP) assay (AID 1508630). Also: % is scaled to controls: 0 for no effect and ±100 for the full control effect. Particulars: SH-SY5Y GLuc-SERCaMP (Gaussia luciferase released on ER calcium loss) secretion, thapsigargin, luminescence; series mostly up to 38.4 µM. The method, boiled down:
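GLuc-SERCaMP-expressing SH-SY5Y cells, pretreated 16 h with compound, are challenged with thapsigargin to empty ER calcium stores; after 4 h, coelenterazine is added directly to the medium and luminescence is imaged.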

Assay [15] addresses Cytochrome P450 3A4 (Homo sapiens) (UniProt P08684). Put plainly: qHTS Assay for Inhibitors and Substrates of Cytochrome P450 3A4 (AID 884). Also: nearly all actives have a fitted effect of over 50% in size. Also: potency is read from the fitted curve at half-maximal effect. Particulars: recombinant CYP3A4, Luciferin-PPXE luminescence; series mostly up to 57.1 µM. The method, boiled down: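 20 nM human CYP3A4 with 25 uM Luciferin-PPXE (at KM) in 200 mM KPO4, preincubated 10 min with compound; NADPH regeneration started a 60 min RT reaction. Luciferin detected by luminescence, normalized to 57 uM ketoconazole as full inhibition.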

The target in assay [16] is Cytochrome P450 2D6 (Homo sapiens) (UniProt P10635). Put plainly: qHTS Assay for Inhibitors and Substrates of Cytochrome P450 2D6 (AID 891). Also: potency is read from the fitted curve at half-maximal effect; nearly all actives have a fitted effect of over 60% in size. Conditions: recombinant CYP2D6, luciferin-ME EGE luminescence; series mostly up to 57.1 µM. A digest of the protocol: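 Human CYP2D6 (5 nM) with 30 uM Luciferin-ME EGE (at Km) in 100 mM KPO4, compound preincubated 10 min, then NADPH regeneration system for 60 min at room temperature. Luciferin read by luminescence; normalized to 1.43 uM quinidine.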

Assay [17] has as its target Cytochrome P450 2C19 (Homo sapiens) (UniProt P33261). Put plainly: qHTS Assay for Inhibitors and Substrates of Cytochrome P450 2C19 (AID 899). Also: potency is read from the fitted curve at half-maximal effect; nearly all actives have a fitted effect of over 60% in size. Conditions: recombinant CYP2C19, luciferin-H EGE luminescence; series mostly up to 57.1 µM. A digest of the protocol: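 Reactions contain 5nM enzyme, 10uM Luciferin-H EGE (KM) and 50mM KPO4; compound preincubates 10 min at 37C, NADPH regeneration starts turnover for 60 min. Luminescence after detection reagent gives activity.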

The nature of assay [18]: NFAT Signaling Pathway (AID 444; active = well fitted curve in either direction with a large enough effect, not every such curve was filed as active). Conditions: Jurkat NFAT-bla M1, carbachol, beta-lactamase ratio, 5 h; at 7.69 µM (top of the series) unless noted. A digest of the protocol: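 Read-out: CCF4 FRET ratio (460 nm/530 nm) after 1 h RT dye loading, used for %activity and AC50 from titration series. Cells: Jurkat NFAT-β-lactamase/M1 line, treated with compound plus 1 uM carbachol for 5 h, 37 °C.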

The nature of assay [19]: qHTS Assay for Identification of Small Molecule Agonists for Hypoxia Response Element Signaling Pathway (AID 914; active = well fitted activation curve with a large enough effect in the signal ratio, with a control signal flat, not every such curve was filed as active; the % refers to the signal ratio; also: potency is read from the fitted curve at half-maximal effect). Particulars: ME-180 (cervical carcinoma) HRE-bla reporter, beta-lactamase ratio, CoCl2, 17 h; activation: active compounds read high. A digest of the protocol:
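HRE-bla ME-180 cells with beta-lactamase reporter under hypoxia response element, compounds with EC50 CoCl2 for 17 hours at 37 C. CCF4 substrate, 460nm/530nm emission ratio gave %Activity; AC50 from titration series.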

For assay [20], the target named is Cytochrome P450 3A4 (Homo sapiens) (UniProt P08684). Kind of assay: qHTS Assay for Activators of Cytochrome P450 3A4 (AID 885). Also: nearly all actives have a fitted effect of over 65% in size. Particulars: recombinant CYP3A4, Luciferin-PPXE luminescence, 60 min; series mostly up to 57.1 µM. The method, boiled down:
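Quantitative HTS format: compounds preincubated with 20nM human CYP3A4 and Luciferin-PPXE substrate at KM, reaction started by NADPH regeneration, stopped after 60 min, luciferase luminescence read 20 min later.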

Sequence of Lysosomal acid glucosylceramidase (Homo sapiens) (P04062 whole entry, looked up): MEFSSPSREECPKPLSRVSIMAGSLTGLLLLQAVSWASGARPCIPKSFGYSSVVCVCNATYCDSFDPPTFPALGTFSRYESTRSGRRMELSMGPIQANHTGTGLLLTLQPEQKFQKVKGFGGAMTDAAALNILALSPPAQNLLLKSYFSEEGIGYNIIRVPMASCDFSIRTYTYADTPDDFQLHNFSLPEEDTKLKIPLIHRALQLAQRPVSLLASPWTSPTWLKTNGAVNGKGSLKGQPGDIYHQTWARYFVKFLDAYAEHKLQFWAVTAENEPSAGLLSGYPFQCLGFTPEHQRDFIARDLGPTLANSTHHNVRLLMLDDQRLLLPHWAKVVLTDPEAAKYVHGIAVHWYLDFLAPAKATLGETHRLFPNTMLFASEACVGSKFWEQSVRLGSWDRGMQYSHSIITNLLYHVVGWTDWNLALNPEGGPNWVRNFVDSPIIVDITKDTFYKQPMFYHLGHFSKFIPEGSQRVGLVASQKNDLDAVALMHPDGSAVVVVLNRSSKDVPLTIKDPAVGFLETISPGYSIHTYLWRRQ
Sequence of Cytochrome P450 3A4 (Homo sapiens) (P08684 whole entry, looked up): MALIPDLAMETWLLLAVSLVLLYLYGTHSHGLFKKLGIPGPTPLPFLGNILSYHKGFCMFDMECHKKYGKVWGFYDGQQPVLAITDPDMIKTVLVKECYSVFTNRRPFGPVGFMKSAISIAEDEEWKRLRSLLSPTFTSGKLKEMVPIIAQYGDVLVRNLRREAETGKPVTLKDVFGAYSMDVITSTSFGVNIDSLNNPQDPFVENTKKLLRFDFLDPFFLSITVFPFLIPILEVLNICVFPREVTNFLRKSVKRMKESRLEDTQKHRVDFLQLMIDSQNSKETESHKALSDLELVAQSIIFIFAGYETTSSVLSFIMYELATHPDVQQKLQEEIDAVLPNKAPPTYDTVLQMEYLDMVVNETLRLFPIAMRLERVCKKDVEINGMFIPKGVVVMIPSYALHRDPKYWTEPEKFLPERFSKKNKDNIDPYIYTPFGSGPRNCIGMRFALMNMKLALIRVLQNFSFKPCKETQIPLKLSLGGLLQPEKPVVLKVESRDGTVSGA
Sequence of Dual specificity protein kinase CLK4 (Homo sapiens) (Q9HAZ1 whole entry, looked up): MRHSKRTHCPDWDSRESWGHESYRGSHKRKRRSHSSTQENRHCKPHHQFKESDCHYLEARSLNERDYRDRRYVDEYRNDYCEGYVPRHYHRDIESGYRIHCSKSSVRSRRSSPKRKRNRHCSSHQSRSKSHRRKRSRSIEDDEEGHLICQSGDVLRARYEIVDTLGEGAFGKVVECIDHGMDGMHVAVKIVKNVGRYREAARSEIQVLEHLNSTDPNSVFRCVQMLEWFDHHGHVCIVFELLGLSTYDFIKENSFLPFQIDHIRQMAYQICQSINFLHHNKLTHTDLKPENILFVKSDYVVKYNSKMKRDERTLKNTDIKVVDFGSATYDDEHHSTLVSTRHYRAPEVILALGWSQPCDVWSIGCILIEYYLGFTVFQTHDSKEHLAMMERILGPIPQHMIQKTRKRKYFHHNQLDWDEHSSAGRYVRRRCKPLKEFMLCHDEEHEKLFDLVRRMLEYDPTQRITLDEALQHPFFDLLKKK
Sequence of Cytochrome P450 1A2 (Homo sapiens) (P05177 whole entry, looked up): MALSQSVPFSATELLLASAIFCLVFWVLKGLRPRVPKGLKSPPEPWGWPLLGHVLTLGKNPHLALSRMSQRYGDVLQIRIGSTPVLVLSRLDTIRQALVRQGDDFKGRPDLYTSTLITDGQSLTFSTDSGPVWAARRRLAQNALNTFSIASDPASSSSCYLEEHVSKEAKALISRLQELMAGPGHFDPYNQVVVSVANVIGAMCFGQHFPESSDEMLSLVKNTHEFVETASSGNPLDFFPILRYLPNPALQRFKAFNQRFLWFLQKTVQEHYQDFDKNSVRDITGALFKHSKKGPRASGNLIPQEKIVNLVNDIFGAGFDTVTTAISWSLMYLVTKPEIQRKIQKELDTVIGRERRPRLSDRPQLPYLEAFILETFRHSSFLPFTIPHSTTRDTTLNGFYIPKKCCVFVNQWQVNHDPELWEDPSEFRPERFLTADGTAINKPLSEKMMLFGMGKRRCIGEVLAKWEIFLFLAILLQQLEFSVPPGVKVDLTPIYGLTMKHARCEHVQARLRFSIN
Sequence of Cytochrome P450 2C19 (Homo sapiens) (P33261 whole entry, looked up): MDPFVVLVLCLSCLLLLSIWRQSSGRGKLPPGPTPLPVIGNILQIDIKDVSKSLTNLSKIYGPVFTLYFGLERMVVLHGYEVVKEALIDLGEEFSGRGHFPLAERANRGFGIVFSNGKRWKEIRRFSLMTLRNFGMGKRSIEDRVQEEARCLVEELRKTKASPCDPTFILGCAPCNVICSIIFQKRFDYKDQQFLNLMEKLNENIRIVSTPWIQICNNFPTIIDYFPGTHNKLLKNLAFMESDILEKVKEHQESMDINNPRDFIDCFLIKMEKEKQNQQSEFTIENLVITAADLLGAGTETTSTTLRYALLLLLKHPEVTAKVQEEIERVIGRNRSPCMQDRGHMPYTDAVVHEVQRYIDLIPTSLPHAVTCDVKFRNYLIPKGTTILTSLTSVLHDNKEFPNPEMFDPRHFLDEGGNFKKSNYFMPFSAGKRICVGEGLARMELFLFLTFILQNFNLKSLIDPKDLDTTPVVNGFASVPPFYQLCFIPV

As for `CNc1ncnc2ccc(-c3cccc(OC)c3)cc12`, the Potency in assay [1] is over 11.4 µM; in assay [3], 0.501 µM (active); in [5], over 46 µM; in assay [6] it was over 46 µM; in assay [9] it was 0.501 µM (active); in assay [10] it was 0.501 µM (active). Also, the Potency in [11] is 0.501 µM (active); in assay [12] it was 0.282 µM (active). Moreover, in assay [2], the activity change, negative = inhibition was -19.8%. Besides, the activity, negative = inhibition in assay [4] was -20.2%. The Potency entry in assay [7], in assay [8] and in assay [13] was “inactive” throughout. For the same compound, in assay [14], the outcome was inactive.

In the case of `CN(C)c1ccc(-c2nc(NCCc3cnc[nH]3)c3ccccc3n2)cc1`, the Potency is 6.71 µM (active) in assay [1]; 0.631 µM (active) in assay [3]; over 46 µM in assay [5]; over 46 µM in assay [6]; 2.51 µM (active) in assay [15]; 7.94 µM (active) in [16]. Moreover, the Potency in [17] is 1.58 µM (active); in assay [10] it was 28.2 µM (active); in assay [11] it was 22.4 µM (active). Besides, the activity change, negative = inhibition in [2] is 0.922%. For the same compound, in assay [4], the activity, negative = inhibition was 15.6%. The Potency entry in assay [7], in [8], in assay [12] and in [13] was “inactive” throughout. Also, in [14], the result was inactive.

For `N#CCCn1c(=O)c(-c2ccccc2)nc2cnc(N3CCOCC3)nc21`, the Potency in assay [1] is over 11.4 µM; in assay [3] it was 10 µM (active); in assay [5] it was over 9.22 µM; in assay [6], over 46 µM. Besides, the activity change, negative = inhibition in assay [2] is 20.5%. The Potency result in assay [7], in assay [8], in assay [10], in assay [11], in assay [12] and in assay [13] was “inactive” each time. Moreover, in assay [14], the result was inactive.

As to `CN(C)c1ncc2nc(-c3ccc(Cl)cc3)c(=O)n(Cc3ccc(F)cc3)c2n1`, the Potency in assay [1] was over 11.4 µM; in [3] it was 5.01 µM (active); in assay [5], over 9.22 µM; in assay [6], over 46 µM; in assay [19], 1.26 µM (active). Also, the activity change, negative = inhibition in assay [2] was 115% [activator] (active); in [18], 137% [activator] (active). The Potency entry in assay [7], in assay [8], in assay [15], in [10], in assay [11] and in [12] was “inactive” throughout. The result in assay [14] was inactive.

For `COc1cccc(Cn2c(=O)c(-c3ccc(Cl)cc3)nc3cncnc32)c1`, the Potency was over 11.4 µM in assay [1], over 9.22 µM in assay [5] and over 46 µM in assay [6]. For the same compound, the activity change, negative = inhibition in assay [2] was -9.78%; in assay [18], -4.86%. Besides, in assay [4], the activity, negative = inhibition is -0.792%. For the same compound, the Potency result in assay [7], in assay [10], in assay [11], in [12] and in assay [13] was “inactive” in each case. Moreover, the outcome in assay [14] was inactive.

Turning to `Cc1noc(C)c1-c1ccc2ncnc(N3CCOCC3)c2c1`, the Potency in assay [1] is over 11.4 µM; in [3], 12.6 µM (active); in assay [5] it was over 46 µM; in [6], over 46 µM; in assay [10] it was 12.6 µM (active); in [11] it was 7.94 µM (active). For the same compound, the Potency in assay [12] is 8.91 µM (active). In addition, the activity change, negative = inhibition in assay [2] was 11%. Moreover, in assay [4], the activity, negative = inhibition is -8.22%. In addition, the Potency result in assay [7], in [8], in assay [20] and in [13] was “inactive” in each case. In addition, the result in assay [14] was inactive.
